TEAD-YAP inh – TEAD-YAP interaction inhibition, primary screen, TEAD-YAP interaction inhibitor project, luminescence, HEK-TIYL cells; TEAD-Gal4/YAP UAS-luciferase luminescence; 1.4% of 640,000 active; inhibition, % at 9.12 µM; in the data active means inhibition above about 32%;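 further: 0% = median of test compound wells and 100% = reference inhibitor wells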
GPR151 ag – activators of human GPR151, primary screen, cell-based, PathHunter beta-arrestin, luminescence. G-protein coupled receptor 151 (Homo sapiens), Q8TDV0. PathHunter beta-arrestin GPR151 cells. activation, % at 11.2 µM. 1% of 650,000 active. AID 1508602, 2020; in the data active means activation above about 4.9%;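 further: 0% = median of compound wells and 100% = cells with positive control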
FBW7 act – FBW7 E3 ligase activators, primary screen, biochemical, AlphaScreen, human | AlphaScreen FBW7–phospho-cyclin E peptide binding, activator screen | normalized activity (activation), % at 26.1 µM | 0.13% of 650,000 active | AID 1259310, 2017; in the data active means normalized activity above about 1.9%;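 further: purified mutant Fbw7 with reduced substrate affinity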
Target sequence (Q969H0 whole entry, looked up): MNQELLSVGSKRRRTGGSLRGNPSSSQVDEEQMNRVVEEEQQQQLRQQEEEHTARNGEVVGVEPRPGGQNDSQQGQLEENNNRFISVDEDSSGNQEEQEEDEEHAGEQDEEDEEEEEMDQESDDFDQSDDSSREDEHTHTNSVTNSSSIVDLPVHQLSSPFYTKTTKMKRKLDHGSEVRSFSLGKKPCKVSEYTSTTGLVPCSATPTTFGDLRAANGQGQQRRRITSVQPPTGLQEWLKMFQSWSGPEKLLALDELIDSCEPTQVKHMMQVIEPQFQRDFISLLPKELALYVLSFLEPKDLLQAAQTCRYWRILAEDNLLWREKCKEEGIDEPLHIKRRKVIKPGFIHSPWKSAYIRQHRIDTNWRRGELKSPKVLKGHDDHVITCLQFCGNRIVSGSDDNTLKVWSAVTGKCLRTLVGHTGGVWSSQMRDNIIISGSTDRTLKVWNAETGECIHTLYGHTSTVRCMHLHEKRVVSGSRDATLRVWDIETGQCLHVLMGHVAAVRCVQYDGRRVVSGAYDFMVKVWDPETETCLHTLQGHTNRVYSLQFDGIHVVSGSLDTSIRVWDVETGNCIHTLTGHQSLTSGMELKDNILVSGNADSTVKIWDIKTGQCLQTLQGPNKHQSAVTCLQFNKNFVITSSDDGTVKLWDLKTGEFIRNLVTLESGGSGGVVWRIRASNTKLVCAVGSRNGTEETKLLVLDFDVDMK
MITF inh – MITF inhibitors, primary screen, biochemical, AlphaScreen, human | AlphaScreen MITF homodimerization, bead proximity signal | 0.91% of 650,000 active | inhibition, % at 2.6 µM | Microphthalmia-associated transcription factor (Homo sapiens), O75030 | AID 1259374, 2018; in the data active means inhibition above about 50%;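 further: 0% = vehicle wells with protein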
An asterisk follows results filed as active. In the library only some 3.5% were active in any assay of this set; here they are far more common.

SMILES	TEAD-YAP inh	GPR151 ag	FBW7 act	MITF inh
Cc1ncn(-c2ccc(Nc3ncc4cccc(-n5cccn5)c4n3)cc2)n1	43*	3	0	2
CCCC1(C2CCN(C(=O)CCC3CCCCC3)CC2)NC(=O)N(CC2CCCO2)C1=O (centres undefined)	-15	0	0	4
O=C(Nc1ccc(C23CC4CC(CC(C4)C2)C3)cc1)c1cccc(Cl)c1	60*	0	0	8
Fc1ccc(Nc2nc3nonc3nc2Nc2ccc(F)cc2F)c(F)c1	90*	2	0	19
CCN1CCN(CCOc2ccc(C)cc2Br)CC1	0	1	0	24
O=[N+]([O-])c1ccc(C=Nc2ccc(N=Cc3ccc([N+](=O)[O-])o3)cc2)o1	14	0	0	36
Nc1ccc(Oc2cccc(-c3ccc(N)cc3)c2)cc1	46*	0	0	6
Oc1ccc(-c2cnc3ccc(NCc4ccco4)nn23)cc1	47*	0	0	6
O=C1CCCN1CCCNc1nc(-c2ccccc2)nc2c1ncn2-c1ccsc1	30	1	0	10
COc1cc(C=O)ccc1OCc1nnnn1-c1ccccc1	11	-1	2.0*	17
O=C(Cc1c(F)cccc1Cl)N1CCC(c2cccnc2)CC1	5	1	0	4
CC(C)Nc1cc(N(C)C)c2noc3c2c1C(=O)c1ccccc1-3	11	0	-1	51*
NC(=O)CSc1nc2ccccc2n1CC(=O)NCc1ccccc1	6	0	0	8
CNC(=O)CSc1nnc(-c2cccnc2)n1CCc1ccccc1	-3	0	0	-8
CCc1ccccc1NC(=S)N(CCOC)C1CCN(C(C)=O)CC1	0	-1	0	9
Cc1ccc(C(=O)Nc2c(C(=O)Nc3ccccn3)cnn2-c2ccccc2)cc1	-22	1	0	14
COc1cccc(-n2c(SCC(=O)Nc3ccc(C(C)C)cc3)nc3n[nH]c(C)c3c2=N)c1	37*	-1	0	-1
O=[N+]([O-])c1ccc(Nc2nccs2)c([N+](=O)[O-])c1	59*	-1	0	5
CCc1nnc2n1N=C(c1ccc3c(c1)OCCO3)CS2	51*	0	0	12
COCCN(C(=O)c1cccs1)C(C(=O)NC1CCCCC1)c1ccc(F)cc1 (centres undefined)	-3	-1	0	3
C=C(C)CSc1nnc(C)n1-c1ccccc1	3	1	0	-1
CN(Cc1ccccc1)C1=CC(=[N+]2CCCC2)CC(C)(C)C1	80*	1	0	-3
CCC(C)(C)c1ccc(OCCCC[n+]2cccc(C)c2)c(C(C)(C)CC)c1	85*	2	0	-22
O=C(CSc1ccccc1)N1CCOc2ccc(-c3ccncc3)cc21	34*	-1	0	11
Cc1ccc(C(C)C)c(OCC(=O)N/N=C/c2ccc(O)cc2)c1	48*	1	0	12
SMILES	TEAD-YAP inh	GPR151 ag	FBW7 act	MITF inh
O=c1cc(-c2ccccc2)[nH]n1-c1nc2ccccc2[nH]1	16	-1	-1	40
COc1cc(C(=O)Nc2ccccc2C(=O)Nc2ccccc2)cc(OC)c1OC	53*	1	0	-8
CCCCN(Cc1ccccc1)S(=O)(=O)c1ccc2c(c1)CCN2C(=O)CC	9	0	0	-4
CC1=CC(=O)C=C(C)C1=NOC(=O)c1ccc(Cl)cc1	8	0	0	73*
COc1cccc(NC(=O)c2cnc(N3CCN(c4ccccc4OC)CC3)c3ccccc23)c1	20	0	0	5
Nc1ncn([C@@H]2O[C@H](CO)[C@@H](O)[C@H]2O)c(=O)n1	83*	2	0	-10
C=CCc1cccc(O)c1/C=N/c1sc(C)c(C)c1C(N)=O	-3	0	0	17
CCOc1nc2cccc(C(=O)OC(C)OC(=O)OC3CCCCC3)c2n1Cc1ccc(-c2ccccc2-c2nn[nH]n2)cc1 (centres undefined)	-25	2	0	9
Cc1nnc(NC(=O)c2cccc(C(F)(F)F)c2)s1	2	2	0	2
CN(C)N1C(N)=C(C#N)C(c2ccc(C(F)(F)F)cc2)C2=C1CCCC2=O (centres undefined)	-23	1	2.1*	-10
CCCCC(=O)N1CCN(c2nc(C)cc(Nc3ccc(OC)cc3)n2)CC1	8	-2	0	-2
CN(C)CCNc1ccnc2c(-c3cccc(C(N)=O)c3)cnn12	57*	-1	0	3
CCC(O)CNC(=O)c1cccc(OC2CCN(S(=O)(=O)N(C)C)CC2)c1 (centres undefined)	2	0	0	10
Oc1ccccc1C1=Nc2ccccc2N=C(c2ccc(F)cc2)C1	-70	1	0	-1
Cc1cc(C(=O)N2CCc3ccccc32)n(-c2ccccc2)n1	35*	1	0	3
Cc1cc(C)nc(/N=C(\N)Nc2ccc(CC(=O)OC(C)C)cc2)n1	40*	1	0	-6
COc1cc2[nH]c(=S)nc(NCCCN3CCCC3)c2cc1OC	-2	1	0	-3
COc1ccc2nc(NC(=O)c3cc4ccccc4o3)sc2c1	-22	0	0	0
COC(=O)c1cn[nH]c1NC(=S)Nc1ccc(C)cc1C	80*	-2	0	5
N#Cc1nc(N2CCCC2)nc(N2CCCC2)n1	37*	0	0	4
Cc1ccc(-c2ncnn2-c2cccc(Cl)c2)cc1	9	-1	0	12
O=C(Nc1cccc(-c2nc3ccccc3[nH]2)c1)c1cc(=O)c2ccccc2o1	41*	0	2	-9
COCC(C)n1c(C)cc(C(=O)COC(=O)c2oc3ccccc3c2C)c1C (centres undefined)	0	-1	0	5
COc1ccc(-c2cnc3ccc(NCCc4ccccn4)nn23)cc1	36*	0	0	-9
CC1Cc2ccccc2N1S(=O)(=O)c1ccc2[nH]c(=O)[nH]c2c1 (centres undefined)	37*	1	0	10
SMILES	TEAD-YAP inh	GPR151 ag	FBW7 act	MITF inh
COc1ccc(C(=O)Nc2nc(-c3ccc(C(C)C)cc3)cs2)cc1	-2	0	0	7
COc1ccc(CCNC(=O)CN(c2cc(Cl)ccc2OC)S(=O)(=O)c2ccccc2)cc1OC	13	-1	0	2
Cc1nnc(SCc2cccc(Cl)c2)[nH]c1=O	0	0	0	5
CC(=O)Nc1ccc(/C=C2\CCc3ccccc3C2=O)cc1	70*	0	0	6
O=C1OC(c2ccc([N+](=O)[O-])cc2)=N/C1=C/c1cccc(Cl)c1	7	4	0	8
Nc1nc(NCc2cccc(C(F)(F)F)c2)cc(Nc2cnccn2)n1	56*	-1	1	4
